The results in this text go back to PubChem BioAssay (NCATS).

The source made the active and inactive calls. The rule behind the calls is not given here. Numbered stars: 1 amine (or outer) side, 2 acyl side, 3 side chain; on linkers, the order of the positions; unused ones are H or OH. Bridge positions count the residues as written; N and C are the ends. Square brackets hold non-standard residues; d marks the D form. Peptide text beside a SMILES is read from it. I, II: the chains in the order shown. ξ: configuration not given here. Actinocin(9to1) = Cc1c2oc3c(C)ccc(C(=O)[*:1])c3nc-2c(C(=O)[*:2])c(N)c1=O; ξNMeV = CNC(C(=O)O)C(C)C; ξV = CC(C)C(N)C(=O)O; Sar = CNCC(=O)O
Potency is the fitted concentration of half-maximal effect.

The first experiment is described as follows: Immunotoxin (HA22) sensitization/mitigation study. Vehicle arm (PBS) (AID 1159510). The following applies: cancer cells viability with PBS vehicle (HA22 study); series mostly up to 46.1 µM.
For `Cc1cccc(Nc2nc(N[C@@H]3CCCC[C@H]3N)ncc2C(N)=O)c1`, the Potency is 18700 nM (active).
The same measure, in the same setting: the value for `OCCC#Cc1nc(-c2ccc(F)cc2)c(-c2ccncc2)n1CCCc1ccccc1` was 23500 nM (active).
On the same count and under the same terms, the same measure for `C[C@@H](Oc1cc(-n2cnc3ccc(CN4CCN(C)CC4)cc32)sc1C(N)=O)c1ccccc1C(F)(F)F`: 13.2 nM (active); for `Cc1cccc(-c2nn(C(=S)Nc3ccccc3)cc2-c2ccnc3ccccc23)n1`: 18700 nM (active).
Same read-out and setting: the same measure for `OC[C@H]1O[C@@H](n2cnc3c2NC=NC[C@@H]3O)C[C@H]1O`: “inactive”; for `COc1cc2nccc(Oc3ccc(NC(=O)Nc4cc(C)on4)c(Cl)c3)c2cc1OC`: 18700 nM (active); for `CC(C)(C)OC(=O)Nc1ccc(-c2cc(C(=O)NCCCCCCC(=O)NO)no2)cc1`: 93.5 nM (active).

Another experiment in a line: Immunotoxin (SS1P) sensitization/mitigation study. Vehicle arm (DMEM) (AID 1159513). The following applies: cell viability with vehicle (DMEM); series mostly up to 46.1 µM.
With `COC(=O)[C@]12CCC(C)(C)C[C@@H]1[C@@H]1C(=O)C=C3[C@@]4(C)C=C(C#N)C(=O)C(C)(C)[C@@H]4CC[C@@]3(C)[C@]1(C)CC2`, the Potency is 833 nM (active).
Consider `Cc1c(CN2CCN(C(=O)C(C)C)CC2)sc2c(N3CCOCC3)nc(-c3cnc(N)nc3)nc12`, for which the Potency is 46.9 nM (active).
Turning to `NC(=O)Nc1cc(-c2cccc(F)c2)sc1C(=O)N[C@H]1CCCNC1`, the Potency was 590 nM (active).
Same read-out and setting: the same measure for `CCN1CCN(Cc2ccc(-c3cc4c(N[C@H](C)c5ccccc5)ncnc4[nH]3)cc2)CC1`: 23500 nM (active).
`O=c1[nH]nc(Sc2ncc([N+](=O)[O-])s2)n1-c1ccc2c(c1)OCCO2`: the Potency was 20900 nM (active).
On to `OCCn1cc(-c2cnc3nnn(Cc4ccc5ncccc5c4)c3n2)cn1`, for which the Potency entry is “inactive”.
Turning to `Nc1ccc(-c2ccc3ncc4ccc(=O)n(-c5cccc(C(F)(F)F)c5)c4c3c2)cn1`, the Potency was 52.6 nM (active).
For `COc1cc(=C2C=c3ccccc3=N2)[nH]c1=Cc1[nH]c(C)cc1C`, the Potency is 6620 nM (active).
On to `C1Cc2[nH]nc(-c3nn[nH]n3)c2C1`, for which the Potency entry was “inactive”.
In the case of `NC(=O)Nc1cc(-c2ccc(CN3CCOCC3)c(F)c2)sc1C(=O)N[C@H]1CCCNC1`, the Potency was 209 nM (active).
Take `COc1ccc(-c2ccc3c(N4CCOCC4)nc(N4C[C@@H](C)O[C@@H](C)C4)nc3n2)cc1CO`: the Potency was 105 nM (active).
For `O=C(O)CC/C=C\CC[C@H]1[C@@H](N2CCCCC2)[C@@H](O)C[C@@H]1OCc1ccc(-c2ccccc2)cc1`, the Potency result is “inactive”.
For the compound `N#Cc1ccc(NC(=O)Nc2ccccc2Br)c2n[nH]nc12`, the Potency result was “inactive”.
With `O=C(C=Cc1c(C(=O)O)[nH]c2cc(Cl)cc(Cl)c12)Nc1ccccc1`, the Potency result is “inactive”.
Take `Cc1c2oc3c(C)ccc(C(=O)N[C@@H]4C(=O)NC(C(C)C)C(=O)N5CCC[C@H]5C(=O)N(C)CC(=O)N(C)C(C(C)C)C(=O)O[C@@H]4C)c3nc-2c(C(=O)N[C@@H]2C(=O)NC(C(C)C)C(=O)N3CCC[C@H]3C(=O)N(C)CC(=O)N(C)C(C(C)C)C(=O)O[C@@H]2C)c(N)c1=O` (stereo partly specified) (I: T[ξV]P[Sar][ξNMeV] / II: T[ξV]P[Sar][ξNMeV]; ester I:1-I:C, II:1-II:C; linker I:N-II:N via Actinocin(9to1)): the Potency was 3 nM (active).
In the case of `COc1cccc2cc(-c3nc(C4CCC(C(=O)O)CC4)n4ncnc(N)c34)[nH]c12` (stereo unspecified), the Potency was 235 nM (active).
With `CCCCc1nc2cc(C=CC(=O)NO)ccc2n1CCN(CC)CC`, the Potency was 264 nM (active).
On the same count and under the same terms, the value for `O=C(O)c1ccc2c(c1)nc(Nc1cccc(Cl)c1)c1ccncc12` was 11800 nM (active); that for `OCCn1cc(-c2ccc3c(c2)CCC3=NO)c(-c2ccncc2)n1` was “inactive”; that for `Cc1[nH]nc2ccc(-c3cncc(OC[C@@H](N)Cc4ccccc4)c3)cc12` was 1320 nM (active).
As for `COCCNCCCn1c(C(=O)CF)c(-c2ccc(C)cc2)c2c(N)ncnc21`, the Potency result was “inactive”.
As to `CC(C)CC(=O)Nc1n[nH]c2c1CN(C(=O)C1CCN(C)CC1)C2(C)C`, the Potency is 264 nM (active).
On to `c1ccc2c(-c3cnn4cc(-c5ccc(N6CCNCC6)cc5)cnc34)ccnc2c1`, for which the Potency was 18700 nM (active).
As to `CCC1(O)CC2CN(CCc3c([nH]c4ccccc34)[C@@](C(=O)OC)(c3cc4c(cc3OC)N(C=O)[C@H]3[C@](O)(C(=O)OC)[C@H](OC(C)=O)[C@]5(CC)C=CCN6CC[C@]43[C@@H]65)C2)C1` (stereo partly specified), the Potency is 3.3 nM (active).
With `CCC(=O)N[C@H]1CC[C@H](C(=O)N(C)c2ccc(-c3nc4ccccc4o3)cc2)C1`, the Potency is 7430 nM (active).
In the case of `OCCC#Cc1nc(-c2ccc(F)cc2)c(-c2ccncc2)n1CCCc1ccccc1`, the Potency is 18700 nM (active).
For `C[C@@H](Oc1cc(-n2cnc3ccc(CN4CCN(C)CC4)cc32)sc1C(N)=O)c1ccccc1C(F)(F)F`, the Potency is 1.9 nM (active).
For `OC[C@H]1O[C@@H](n2cnc3c2NC=NC[C@@H]3O)C[C@H]1O`, the Potency entry was “inactive”.
In the case of `CC(C)(C)OC(=O)Nc1ccc(-c2cc(C(=O)NCCCCCCC(=O)NO)no2)cc1`, the Potency was 1180 nM (active).
